# Test results from PubChem BioAssay (Tox21).
# Inconclusive results are not listed. Values without a mark were called inactive. Calls of active or inactive are those of the source. Calls come from the whole dose curve.
# Test: cAMP Responsive Elements (CRE) small molecule agonists, cell-based qHTS assay (AID 1963590)
# Settings: CRE-bla HEK293T, beta-lactamase FRET ratio, 3 h; series mostly up to 92.4 µM; activation: at the top concentration
# Text: U.S. Tox21 Program National Center for Advancing Translational Sciences [NCATS] Division of Preclinical Innovation [DPI] U.S. Environmental Protection Agency [EPA] National Institutes of Environmental Health Sciences [NIEHS] National Toxicology Program [NTP] U.S. Food and Drug Administration [FDA] Tox21 Assay Overview: CREB (cyclic-AMP Responsive Element Binding Protein) is a cellular transcription factor. It binds to certain DNA sequences called cAMP Responsive Elements (CRE) and regulates the transcription of the genes. […] This cell line can be used to find agonists/antagonists of the cyclic AMP signaling pathway. The activation of the report gene under culture conditions can be detected by fluorescence intensity. This cell line has been used to screen the Tox21 10K compound library to identify agonists that induce oxidative stress.
# Tox21 Assay Protocol Summary: CRE-bla Hek 293T cells were suspended in assay medium (DMEM containing 10% dialyzed FBS, 0.1 mM NEAA, 1 mM sodium pyruvate and 25 mM HEPES) and dispensed at 2,000 cells/5 uL /well into 1536-well black wall/clear bottom plates using a Multidrop Combi (ThermoFisher Scientific, Waltham, MA) dispenser. After the assay plates were incubated at 37 C/5% CO2 for 18 hrs, 23 nL of compounds dissolved in DMSO, positive controls or DMSO only was transferred to the assay plate by a pintool workstation (Kalypsys, San Diego, CA). After the plates were incubated at 37 C/5% CO2 for 3 hrs, 1 uL of LiveBLAzer B/G FRET substrate (Invitrogen, Carlsbad, CA) was added to each well using Bioraptr Flying Reagent Dispenser (FRD, Aurora Discovery, San Diego, CA). The plates were incubated at room temperature for 2 h.
# % is set by controls: 0 for no effect and ±100 for the full control effect.
SMILES,activation,Potency
CCCCCCCC(=O)N(C)C,0.352%,
Cc1ccc(O)c([N+](=O)[O-])c1,-0.0068%,
CC(C=O)Cc1ccc(C(C)(C)C)cc1 (stereo not given),,inactive
C1=CCC2CC=CC2C1 (stereo not given),0.017%,
O=C1OC(CN2CCOCC2)CN1/N=C/c1ccc([N+](=O)[O-])o1 (stereo not given),0.0276% [at 42.5 µM],
Cc1oc(C)c(C(=O)Nc2ccccc2)c1C,0.724%,
COc1ccc2nc(N)sc2c1,,inactive
CC(C)(C)c1cc(C(C)(C)C)c(O)c(C(C)(C)C)c1,,inactive
C1=Cc2ccccc2C1,-0.105%,
CO[Si](OC)(OC)c1ccccc1,0.336%,
Cc1ccc(C=O)cc1,-0.889% [at 42.5 µM],
CC(C)N=C(N)/N=C(\N)Nc1ccc(Cl)cc1,-1.09% [at 42.5 µM],
O=C1CCN(c2ccccc2)N1,0.186%,
CN(C1CCCCC1)S(=O)(=O)c1ccccc1N,5.66%,
[Cl][Dy]([Cl])[Cl],0.625%,
Cc1ccc(-c2ccccc2)cc1,-1.48%,
CCCCN=C(N)N=C(N)N,-1.02% [at 42.5 µM],
O=C1CCC(=O)N1,-0.0523%,
CNCCO,-0.0135%,
O=C(O)c1cc(O)c(O)c(O)c1,,inactive

SMILES,activation,Potency
C1CCSC1,-0.454%,
CCCCN(CCO)CCO,0.305%,
Cc1cc(C)c(C(=O)O)c(C)c1,-1.28%,
CCCCCCCCCCCCCCCCCC(=O)OCC(CC)CCCC (stereo not given),-0.524%,
O=C(O)c1ccc(OCCN2CCCCC2)cc1,0.649% [at 42.5 µM],
CC(C)COC(=O)c1ccc(N)cc1,0.471% [at 42.5 µM],
O=C(O)CC(=O)O,1.65%,
CCCO[Si](OCCC)(OCCC)OCCC,-0.0403%,
CCN(CC#N)c1cccc(C)c1,-0.0668%,
C[C@@H](O)[C@H]1C(=O)N2C(C(=O)O)=C([C@H]3CCCO3)S[C@H]12,0.557% [at 42.5 µM],
CCCC[O][Al]([O]CCCC)[O]CCCC,-1.02%,
Fc1c(F)c(F)c(Br)c(F)c1F,-1.2%,
COC(=O)CCCCC(=O)O,-1.05%,
CSc1cnccn1,0.36%,
O=C(O)CSCC(=O)NC1CCSC1=O (stereo not given),-0.0213% [at 42.5 µM],
CSCCC=O,-2.07%,
Nc1ccc(S(=O)(=O)Nc2ccc(Cl)nn2)cc1,0.145% [at 42.5 µM],
CCCCCC/C=C/C(=O)OC,0.905%,
CC(=O)OC/C=C/c1ccccc1,-0.387%,
CCNc1cc(O)ccc1C,1.39%,
